# Values joined by “and” are separate entries in the source; they are usually repeats but may differ in a detail not shown here. Identical values can stand only once. Hit rate of the full screen: of about 5,500 compounds, about 2,000 (36%) were called active. About 18% were inconclusive and are not listed. This is one part of the list. A number with no mark means an inactive call. Rule as the data show it: active = normalized growth mostly below about 0.91 (no sharp cut-off); inconclusive = no clear call, values can overlap the other calls; inactive = mostly above about 0.92.
# Assay: chemical genetic growth profiling, strain panel (AID 1159580);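 also: tested at 20 µM; growth read once vehicle control cultures reached saturation at 30 °C; 1 = growth at the plate median or of vehicle wells; lower values mean less growth of the strain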
# Conditions: S. cerevisiae deletion strains, growth OD
smiles,measurement,setting,value
Oc1cc(O)c2c(c1)O[C@H](c1ccc(O)c(O)c1)[C@H](O)C2,normalized growth,"locus YAL021C, strain ccr4, active compounds read low",1.02
same,normalized growth,"locus YAL026C, strain drs2, active compounds read low",1.01
same,normalized growth,"locus YAL030W, strain snc1, active compounds read low",1
same,normalized growth,"locus YBL061C, strain skt5, active compounds read low",1.02
same,normalized growth,"locus YBR009C, strain hhf1, active compounds read low",1.02
same,normalized growth,"locus YBR021W, strain FUR4, active compounds read low",1.21 [resistant] (active)
same,normalized growth,"locus YBR023C, strain chs3, active compounds read low",1.01
same,normalized growth,"locus YBR171W, strain sec66, active compounds read low",1.02
same,normalized growth,"locus YBR229C, strain ROT2, active compounds read low",1
same,normalized growth,"locus YBR231C, strain swc5, active compounds read low",1.02
same,normalized growth,"locus YBR279W, strain paf1, active compounds read low",1.01
same,normalized growth,"locus YCL011C, strain gbp2, active compounds read low",1.01
same,normalized growth,"locus YCL016C, strain dcc1, active compounds read low",1
same,normalized growth,"locus YCL029C, strain bik1, active compounds read low",0.976
same,normalized growth,"locus YCL061C, strain MRC1, active compounds read low",1.01
same,normalized growth,"locus YCL069W, strain vba3, active compounds read low",1.01
same,normalized growth,"locus YCR088W, strain abp1, active compounds read low",1.01
same,normalized growth,"locus YDL005C, strain med2, active compounds read low",1.01
same,normalized growth,"locus YDL035C, strain GPR1, active compounds read low",1.03
same,normalized growth,"locus YDL040C, strain nat1, active compounds read low",0.998
same,normalized growth,"locus YDL074C, strain BRE1, active compounds read low",1
same,normalized growth,"locus YDL101C, strain DUN1, active compounds read low",1
same,normalized growth,"locus YDL185W, strain tfp1, active compounds read low",0.953
same,normalized growth,"locus YDL192W, strain arf1, active compounds read low",0.992
same,normalized growth,"locus YDR001C, strain nth1, active compounds read low",1
same,normalized growth,"locus YDR069C, strain doa4, active compounds read low",1
same,normalized growth,"locus YDR101C, strain arx1, active compounds read low",0.986
same,normalized growth,"locus YDR137W, strain rgp1, active compounds read low",1.02
same,normalized growth,"locus YDR150W, strain NUM1, active compounds read low",0.984
same,normalized growth,"locus YDR159W, strain sac3, active compounds read low",1.06
same,normalized growth,"locus YDR162C, strain NBP2, active compounds read low",1.03
same,normalized growth,"locus YDR195W, strain ref2",0.968
same,normalized growth,"locus YDR297W, strain sur2, active compounds read low",1.01
same,normalized growth,"locus YDR318W, strain mcm21, active compounds read low",0.995
same,normalized growth,"locus YDR334W, strain swr1, active compounds read low",1.01
same,normalized growth,"locus YDR335W, strain msn5, active compounds read low",0.994
same,normalized growth,"locus YDR388W, active compounds read low",0.995
same,normalized growth,"locus YDR392W, strain spt3, active compounds read low",1.01
same,normalized growth,"locus YDR502C, strain sam2, active compounds read low",1.01
same,normalized growth,"locus YEL003W, strain gim4, active compounds read low",1.01
same,normalized growth,"locus YEL037C, strain rad23, active compounds read low",1.02
same,normalized growth,"locus YEL061C, strain CIN8 (second series), active compounds read low",1
same,normalized growth,"locus YEL061C, strain CIN8, active compounds read low",0.994
same,normalized growth,"locus YER015W, strain faa2, active compounds read low",1
same,normalized growth,"locus YER016W, strain bim1, active compounds read low",1.01
same,normalized growth,"locus YER110C, active compounds read low",0.969
same,normalized growth,"locus YER111C, strain swi4, active compounds read low",1
same,normalized growth,"locus YER155C, strain BEM2 (second series), active compounds read low",1.02
same,normalized growth,"locus YER155C, strain BEM2, active compounds read low",1
same,normalized growth,"locus YER167W, strain BCK2, active compounds read low",1.02
same,normalized growth,"locus YFR010W, strain ubp6, active compounds read low",1.01
same,normalized growth,"locus YGL078C, strain dbp3, active compounds read low",0.997
same,normalized growth,"locus YGL086W, strain mad1, active compounds read low",0.994
same,normalized growth,"locus YGL167C, strain pmr1, active compounds read low",1.01
same,normalized growth,"locus YGL173C, strain kem1, active compounds read low",1.01
same,normalized growth,"locus YGL227W, strain vid30, active compounds read low",1.01
same,normalized growth,"locus YGL240W, strain doc1, active compounds read low",1.04
same,normalized growth,"locus YGL248W, strain PDE1, active compounds read low",1
same,normalized growth,"locus YGL253W, strain hxk2, active compounds read low",1.02
same,normalized growth,"locus YGR135W, strain pre9, active compounds read low",1.01
same,normalized growth,"locus YGR252W, strain gcn5, active compounds read low",1.13
same,normalized growth,"locus YHR013C, strain ard1, active compounds read low",0.995
same,normalized growth,"locus YHR027C, strain rpn1, active compounds read low",1.01
same,normalized growth,"locus YHR030C, strain SLT2, active compounds read low",1 and 0.992
same,normalized growth,"locus YHR079C, strain IRE1 (second series), active compounds read low",0.975
same,normalized growth,"locus YHR079C, strain IRE1, active compounds read low",0.992
same,normalized growth,"locus YHR094C, strain hxt1, active compounds read low",0.992
same,normalized growth,"locus YHR129C, strain ARP1, active compounds read low",1
same,normalized growth,"locus YHR142W, strain chs7, active compounds read low",1.02
same,normalized growth,"locus YHR200W, strain rpn10, active compounds read low",0.983
same,normalized growth,"locus YIL066C, strain RNR3, active compounds read low",1.01
same,normalized growth,"locus YIL073C, strain SPO22, active compounds read low",0.997
same,normalized growth,"locus YIL125W, strain kgd1, active compounds read low",0.996
same,normalized growth,"locus YIR030C, strain dcg1, active compounds read low",0.986
same,normalized growth,"locus YJL092W, strain hpr5, active compounds read low",1.02
same,normalized growth,"locus YJL095W, strain BCK1 (second series), active compounds read low",1.01
same,normalized growth,"locus YJL095W, strain BCK1, active compounds read low",0.984 and 1
same,normalized growth,"locus YJL115W, strain asf1, active compounds read low",1
same,normalized growth,"locus YJL129C, strain trk1, active compounds read low",1.02
same,normalized growth,"locus YJL134W, strain LCB3, active compounds read low",0.991
same,normalized growth,"locus YJL154C, strain vps35, active compounds read low",1.01
same,normalized growth,"locus YJL164C, strain tpk1, active compounds read low",1
same,normalized growth,"locus YJL166W, strain qcr8, active compounds read low",1.02
same,normalized growth,"locus YJL168C, strain set2, active compounds read low",0.98
same,normalized growth,"locus YJL187C, strain SWE1 (second series), active compounds read low",0.994
same,normalized growth,"locus YJL187C, strain SWE1, active compounds read low",1

# From PubChem BioAssay AID1159580 (chemical genetic matrix, 2015)
